Reference: PubChem BioAssay (NCI)
The panel holds about 79,000 compounds, 15% with a hit somewhere; the sample as a whole holds those more often. A number with no mark means an inactive call. Activity calls are given as the source filed them. Rule as the data show it: active = growth inhibition above about 70%; inactive = the rest.

What was measured:
[1] = NCI Yeast Anticancer Drug Screen. Data for the rad50 strain (AID 155);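 also: 0% = growth of vehicle-only cultures of the same strain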; details: S. cerevisiae rad50 strain growth inhibition, active compounds read high
Outline: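 Inhibition values express reduced yeast growth in compound-treated cultures relative to vehicle-treated controls.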

[2] = NCI Yeast Anticancer Drug Screen. Data for the mec2-1 strain (AID 157); details: S. cerevisiae mec2-1 strain, active compounds read high
Outline: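 Test agents were screened against the mec2-1 yeast strain, with defined DNA repair or cell cycle alteration. Growth was scored as inhibition against vehicle-only controls.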

[3] = NCI Yeast Anticancer Drug Screen. Data for the sgs1 mgt1 strain (AID 161);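 also: 0% = growth of cultures given vehicle only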; details: S. cerevisiae sgs1 mgt1 strain, active compounds read high
Outline: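 Mutant yeast exposed to compound; growth scored against vehicle-only wells.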

[4] = NCI Yeast Anticancer Drug Screen. Data for the cln2 rad14 strain (AID 165);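 also: 0% = growth equal to vehicle treated cultures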; details: S. cerevisiae cln2 rad14 strain, active compounds read high
Outline: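 Growth of compound-exposed yeast (cln2 rad14 genotype) measured and expressed as inhibition relative to vehicle.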

[5] = NCI Yeast Anticancer Drug Screen. Data for the bub3 strain (AID 167); details: S. cerevisiae bub3 mutant strain, active compounds read high
Outline: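 Steps: expose the mutant yeast strain to compound; grow alongside vehicle-treated cultures; measure growth; express inhibition against the vehicle cultures.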

[6] = NCI Yeast Anticancer Drug Screen. Data for the mlh1 rad18 strain (AID 175); details: S. cerevisiae mlh1 rad18 strain growth inhibition, active compounds read high
Outline: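 In this whole-cell yeast screen, a strain with altered DNA damage repair is challenged with compound, and its growth is measured against matched vehicle-treated controls.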

[7] = at 5.0 µM (retest, dose inferred, filed as 0.5)
[8] = at 50.0 µM (retest, dose inferred, filed as 5.0)

| Compound | growth inhibition [1, 7] | growth inhibition [1, 8] | growth inhibition ([1]; at 50.0 µM) | growth inhibition [2, 7] | growth inhibition [2, 8] | growth inhibition ([2]; at 50.0 µM) | growth inhibition [3, 7] | growth inhibition [3, 8] | growth inhibition ([3]; at 50.0 µM) | growth inhibition [4, 7] | growth inhibition [4, 8] | growth inhibition ([4]; at 50.0 µM) | growth inhibition [5, 7] | growth inhibition [5, 8] | growth inhibition ([5]; at 50.0 µM) | growth inhibition [6, 7] | growth inhibition [6, 8] | growth inhibition ([6]; at 50.0 µM) |
| --- | --- | --- | --- | --- | --- | --- | --- | --- | --- | --- | --- | --- | --- | --- | --- | --- | --- | --- |
| O=C(O)CCCCCCCCCCOc1ccc(Cl)cc1Cl | -3% | -8% | 98% (active) | -2% | -2% | 99.1% (active) | 0% | -3% | 94.3% (active) | 1% | -8% | 5.5% | -1% | 2% | 99.3% (active) | 0% | -1% | 98.2% (active) |
| O=C1/C(=C\c2ccc([N+](=O)[O-])o2)Oc2cc(O)ccc21 | 97% (active) | 96% (active) | 95.2% (active) | 97% (active) | 97% (active) | 91.8% (active) | 96% (active) | 96% (active) | 95.7% (active) | 98% (active) | 98% (active) | 93.6% (active) | 75% (active) | 90% (active) | 41.5% | 97% (active) | 98% (active) | 95.7% (active) |
| COc1ccc(/C=C/Cc2cc3c(cc2O)OCO3)cc1 | -15% | 13% | -4.05% | -2% | -10% | -9.7% | 12% | 5% | 13.1% | 3% | -2% | 25.8% | -2% | 14% | 17.2% | -6% | 1% | 0.85% |
| Clc1ccc(OCC2CO2)c(Cl)c1 (configuration not stated) | 43% | 93% (active) | 96.6% (active) | -17% | 40% | 91.5% (active) | 40% | 82% (active) | 92.2% (active) | 5% | 40% | 86.5% (active) | 6% | -7% | 14.9% | 16% | 84% (active) | 96.8% (active) |
| O=C(OC1C=C=CS(=O)(=O)CC#C/C=C\1)c1cnc2ccccc2n1 (configuration not stated) | 15% | 96% (active) | 76.9% (active) | -17% | 95% (active) | 75.8% (active) | -28% | 91% (active) | 74.3% (active) | 15% | 90% (active) | 78.5% (active) | -36% | 94% (active) | 79.5% (active) | 19% | 97% (active) | 69.3% |
| O=C1NC(O)c2cccc(Cl)c2O1 (configuration not stated) | 52% | 99% (active) | 88.8% (active) | 22% | 99% (active) | 92.2% (active) | 17% | 99% (active) | 83.3% (active) | 5% | 99% (active) | 97.8% (active) | 15% | 98% (active) | 94.8% (active) | 28% | 99% (active) | 98.3% (active) |
| Cc1ccc(C)c(NC(=O)CCC(=O)CC(=O)c2ccncc2)c1 | -4% | 12% | -32% | 3% | 4% | 7.45% | 8% | 4% | 16.8% | -4% | 3% | 1.25% | -7% | 4% | 10.7% | 0% | -1% | 24.1% |
| COC(=O)C1C(=O)CC(c2ccccc2)C1c1ccccc1 (configuration not stated) | 2% | -4% | 6.5% | 1% | -3% | -6.25% | -1% | -4% | -7.85% | 0% | -5% | 15.8% | 7% | 10% | 1.2% | 0% | -3% | -0.75% |
| COc1cccc2c1C(=O)c1c(O)c(CCl)cc(O)c1C2=O | 44% | 97% (active) | 94% (active) | 23% | 91% (active) | 76.5% (active) | 47% | 96% (active) | 95.2% (active) | 17% | 96% (active) | 91.5% (active) | 3% | 49% | 21.8% | 35% | 97% (active) | 94.6% (active) |
| Cc1nn(C(=O)c2ccccc2O)c2c1C(c1ccc3ccccc3c1O)SC(N)=N2 (configuration not stated) | 8% | 97% (active) | 97.1% (active) | 0% | 95% (active) | 92.5% (active) | -4% | 96% (active) | 96.8% (active) | -9% | 59% | 92.1% (active) | -13% | 97% (active) | 97.8% (active) | 9% | 98% (active) | 97.7% (active) |
| c1ccc(Cn2nnc(-c3ccccc3)c2-c2ccccc2)cc1 | -2% | 90% (active) | 90.6% (active) | -12% | 97% (active) | 87.6% (active) | -6% | 96% (active) | 85.6% (active) | 6% | 97% (active) | 87.8% (active) | 17% | 96% (active) | 94% (active) | 14% | 94% (active) | 87.5% (active) |
| Nn1c(-c2ccccc2)nn(C(=O)c2ccccc2)c1=O | 0% | 39% | 39.5% | -2% | 45% | 39.7% | 15% | 50% | 60% | -1% | 8% | 30.4% | -3% | 62% | 14.7% | 1% | 58% | 87.7% (active) |
| Cc1ccc(Cc2n[nH]c(=O)[nH]2)cc1 | 32% | 35% | -28.9% | 18% | 14% | -45.1% | 30% | 33% | -35.7% | 17% | 30% | -2.5% | 26% | 22% | -26.3% | 45% | 52% | -31.6% |
| O=C(O)CN(CCN1CC(=O)OC(=O)C1)CCN1CC(=O)OC(=O)C1 | 4% | 61% | 89.9% (active) | -1% | 49% | 88.5% (active) | 8% | 29% | 86.5% (active) | -8% | 46% | 70.5% (active) | 4% | 88% (active) | 72.5% (active) | 8% | 41% | 84.3% (active) |
| COC(=O)Cc1nc2ccccc2s1 | 1% | 99% (active) | 99.2% (active) | -9% | 100% (active) | 99.5% (active) | 11% | 92% (active) | 99.3% (active) | 13% | 96% (active) | 97.3% (active) | -10% | 100% (active) | 98.5% (active) | -2% | 76% (active) | 99% (active) |
| Cc1ccc(NN(C)c2ccc(C)cc2)cc1 | -4% | 2% | 34.3% | -1% | -8% | 16.1% | -4% | -10% | -11.4% | 5% | -4% | 13.4% | 9% | 18% | 27.6% | -3% | 1% | 3.1% |
| c1ccc(SSc2ccccc2)cc1 | -6% | 64% | 47.3% | -38% | 18% | 20.7% | 0% | 25% | 77% (active) | 1% | 3% | 18.9% | 38% | 20% | 26.7% | -2% | 50% | 87.7% (active) |
| CC1(CCC(=O)O)c2ccc3ccccc3c2Oc2c1ccc1ccccc21 | 79% (active) | 94% (active) | 93.8% (active) | 92% (active) | 94% (active) | 96.2% (active) | 81% (active) | 94% (active) | 96% (active) | 77% (active) | 95% (active) | 94.9% (active) | 51% | 92% (active) | 95.9% (active) | 84% (active) | 92% (active) | 94.8% (active) |
| O=C(c1ccc(OCC(O)CN2CCN(c3ccccc3)CC2)cc1)c1cc2ccccc2c2ccccc12 (configuration not stated) | 13% | 85% (active) | 61% | 12% | 78% (active) | 82.8% (active) | 17% | 49% | 44.6% | 3% | 80% (active) | 91.5% (active) | 10% | 91% (active) | 89.3% (active) | 9% | 87% (active) | 96.2% (active) |
